Results taken from PubChem BioAssay AID2314 (National Center for Advancing Translational Sciences (NCATS), 2010).
Values joined by “and” are separate entries in the source; they are usually repeats but may differ in a detail not shown here. Equal values may be shown once. About 37,000 (12%) of roughly 300,000 compounds were called active. The list comes from a sample in which actives are over-represented; it also holds similar structures and randomly drawn compounds. A number with no mark means an inactive call. No stated cut-off is given here; in the data, active means max response mostly above about 13% (no sharp cut-off); inactive means mostly below about 14%.

Test: Cycloheximide Counterscreen for Small Molecule Inhibitors of Shiga Toxin; further: read at 38.3 µM for the half of the compounds with a filed dose; 0% is about no effect
Conditions: cell reporter, cycloheximide protein synthesis inhibition counterscreen; stronger effect = higher value

| SMILES | max response |
| --- | --- |
| COC(=O)C1=C(C)NC2=C(C(=O)c3ccccc32)C1c1ccc(-c2ccc(C(=O)O)cc2)o1 (stereo not given) | 28.7% (active) |
| Cc1cc(O)c(NC(=O)c2ccc(C)c([N+](=O)[O-])c2)cc1C | 40.4% (active) |
| CCOC(=O)c1c(-c2ccccc2)oc2ccc(OCC(N)=O)cc12 | -1.21% |
| COc1ccc(C(=O)OCC(=O)NC(=O)CCSc2ccccc2)cc1 | 3.82% |
| COc1ccc(S(=O)(=O)N2CCC(C(=O)N3CCCC3)CC2)cc1C | -13.9% |
| COC(=O)/C(NC(C)=O)=C(\C)c1ccc(Cl)cc1 | 1.02% |
| COc1cccc(/C=N/Nc2cc(C)nc(-c3ccccc3O)n2)c1O | 28.6% (active) |
| Cc1ccc([N+](=O)[O-])c(OCCCNCC(C)O)c1 (stereo not given) | 17.1% |
| Cn1nccc1C(=O)N1CCCC(C(=O)c2ccc(Oc3ccccc3)cc2)C1 (stereo not given) | -1.23% |
| Cc1ccc(OCc2nnc(NC(=O)OCC(C)C)s2)cc1 | -6.37% |
| CC(NC(=O)CNC(=O)Cc1cccc2ccccc12)c1ccc(S(N)(=O)=O)cc1 (stereo not given) | 4.99% |
| CCOc1cc(C(C(=O)NCC2CCCO2)N(C(=O)Cn2nnc3ccccc32)c2cccc(OC)c2)ccc1O (stereo not given) | -2.76% |
| CCOC(=O)/C(=N\Nc1ccccc1Cl)N(C)C1CCS(=O)(=O)C1 (stereo not given) | -5.92% |
| Cn1nnnc1SCC(=O)Nc1nc2ccccc2s1 | 28.7% (active) |
| CN1C(=O)/C(=N/OC(=O)c2ccccc2Br)c2ccccc21 | 3.18% |
| CSc1cccc(NC(=O)CSc2ccccc2)c1 | 39.6% (active) |
| O=C(Nc1ccc(NC(=O)c2ccccc2F)cc1)c1ccccc1F | 12.7% |
| Cc1ccc(S(=O)(=O)N(CC(O)CN2CCCCC2)c2cccc([N+](=O)[O-])c2)cc1 (stereo not given) | -3.71% |
| N#C/C(=C\c1ccc(N2CCOCC2)o1)C(=O)N1CCOCC1 | 1.71% |
| Cc1ccc(NC(=O)Cc2nnc(SCC(=O)Nc3nncs3)n2C)cc1 | -3.09% |
| COc1ccc(S(=O)(=O)NC(C)C(=O)Nc2cccc([N+](=O)[O-])c2)cc1 (stereo not given) | 5.76% |
| COc1cccc(-n2cc(C(=O)O)c3ccccc3c2=O)c1 | -2.23% |
| CCOC(=O)c1c(C(C#N)C#N)cc(C)nc1C | 1.41% |
| OC(COc1ccc(CN2CCSCC2)cc1)CN1CCCCC1 (stereo not given) | 0.684% |
| CCn1c2ccc(F)cc2c2nnc(SCCN3CCOCC3)nc21 | 8.52% |
| O=C(NNC(=O)C1C2CCC(C2)C1C(=O)O)c1ccc(Cl)cc1 (stereo not given) | 17.2% (active) |
| Nc1ccc(C(=O)Nc2ccccc2N)cc1 | 5.95% |

| SMILES | max response |
| --- | --- |
| COc1cc(/C=N/NC(=O)c2ccoc2C)ccc1OCCN1CCCCC1 | 15.6% |
| Clc1ccc(-c2cc(-c3ccccn3)on2)c(Cl)c1 | 29.5% (active) |
| CN(c1ccc(OCC(=O)OCC(=O)Nc2cccc([N+](=O)[O-])c2)cc1)S(=O)(=O)c1ccc(F)cc1 | 5.41% |
| Cc1nc([N+](=O)[O-])cn1CC(=O)Nc1ccc2c(c1)OCO2 | -2.41% |
| CC(=O)N1c2ccccc2N(Cc2ccc([N+](=O)[O-])cc2)C(=O)C1(C)C | 10.6% |
| S=C(Nc1cccnc1)Nc1ccccn1 | -1.56% |
| O=C1NC(=O)C(c2ccc(Cl)cc2)N1 (stereo not given) | -2.12% |
| FC(F)(F)c1nnc2sc(-c3ccco3)nn12 | -1.25% |
| CCN(CC)CCN1C(=O)C(=O)/C(=C(/O)c2cnn(-c3ccccc3)c2C)C1c1cccs1 (stereo not given) | 49.4% (active) |
| O=C(O)C1CCC(CNS(=O)(=O)c2ccc(Br)cc2)CC1 (stereo not given) | -3.43% |
| OC(c1nnc(-c2ccccc2)o1)c1cccs1 (stereo not given) | 76.9% (active) |
| COc1ccc(OC)c(CNC(=O)c2cc(=O)[nH]c3ccc(S(=O)(=O)N4CCCC4)cc23)c1 | 11.5% |
| O=C(N/N=C/C=C/c1ccco1)c1cccs1 | 46% (active) |
| O=C1CCC(C(=O)N2CCN(c3ccccc3Cl)CC2)CN1CC1CCCCC1 (stereo not given) | 9.87% |
| COc1cc(C(CCN2CCN(c3ccccc3)CC2)c2c(OC)cc(OC)c3ccc(=O)oc23)cc(OC)c1OC (stereo not given) | -1.52% and 15.6% |
| O=C(NCc1ccc(Cl)cc1)C1CCN(S(=O)(=O)c2cccs2)CC1 | -3.46% |
| CN(C)c1nc(Nc2ccc(Cl)c(Cl)c2)nc(N(C)C)n1 | 1.57% |
| C=CCn1c(=O)c(C(=O)NCc2ccc3c(c2)OCO3)c(O)c2ccccc21 | -4.21% |
| CN(C)c1ccc(/C=C/C(=O)c2ccc(C(C)(C)C)cc2)cc1[N+](=O)[O-] | 9.22% |
| CCCCCCCCCOC1OC(CO)C(O)C(O)C1NC(C)=O (stereo not given) | 2.49% |
| COCCn1cnc2c1c(=O)n(Cc1ccc(Br)cc1)c(=O)n2Cc1ccccc1 | -1.88% |
| O=C(COc1ccc2ccc(=O)oc2c1)NCC(O)c1ccccc1 (stereo not given) | -10.7% |
| O=C(NCc1ccco1)c1cccn2c(=O)c3c4c(sc3nc12)CCCC4 | 13.5% |
| CCC(C)n1c(-c2cc(OC)c(OC)c(OC)c2)nc2nc3ccccc3nc21 (stereo not given) | 5.57% |
| O=C(Nc1cccc2cccnc12)c1cccc(Cl)c1 | 49.1% (active) |
| COc1ccc(N2CCN(C(C)=C3C(=O)c4ccccc4C3=O)CC2)cc1 | 40.7% (active) |
| Cc1ccc2[nH]c(=O)c(CN3CCCCC3)c(-c3ccccc3)c2c1 | -4.55% |

| SMILES | max response |
| --- | --- |
| CCCn1nc(C(=O)N2CCCc3ccccc32)c2ccccc2c1=O | -1.1% |
| COc1cc(C(O)c2nc3ccccc3n2C)cc(OC)c1OC (stereo not given) | 0.887% |
| C/C(=N\Nc1nncc2ccccc12)c1ccc(Cl)c([N+](=O)[O-])c1 | 17.3% (active) |
| O=C(c1ccco1)N1CCN(C(=O)C2CC(c3ccc(F)cc3)=NO2)CC1 (stereo not given) | -6.02% |
| CCOC(=O)c1ccccc1NC(=O)COC(=O)CCC(=O)N1CCOCC1 | -1.15% |
| NC(=O)N1CCc2ccccc21 | -6.54% |
| COc1ccc(NC(=O)C(Br)C(C)C)cc1 (stereo not given) | 10.3% |
| O=C(NC(=S)Nc1ccccc1N1CCCCC1)c1ccc(F)cc1 | 4.5% |
| O=C(CN1CCCCCC1)Nc1ccc(S(=O)(=O)N2CCCCC2)cc1 | -2.88% |
| Cc1ccc(NC(=O)Nc2ccccc2)c(Br)c1 | 64.5% (active) |
| O=C(NCCNc1ccc([N+](=O)[O-])cc1)c1cccc2c(Br)cccc12 | -5.64% |
| O=c1nc(N/N=C/c2ccco2)cn[nH]1 | 35.1% (active) |
| O=c1c2c3c(sc2n(CCN2CCCC2)c(=O)n1Cc1ccccc1)CCCCC3 | -3.62% |
| Cn1c(Cc2cccc3ccccc23)nnc1SCC(=O)N1CCN(c2cccc(Cl)c2)CC1 | -3.1% |
| O=C(O)c1cccc2c1C(=O)N(C1CCCC1)C2 | -2.23% |
| O=C(CCc1ccccc1F)N1CCN(c2ccccc2)CC1 | 0.391% |
| CCCCN(CC)C(=O)c1ccccc1Oc1ccccc1 | -1.52% |
| COc1cccc2cc(C(N)=O)/c(=N\NC(=O)c3ccccc3)oc12 | 36.9% (active) |
| O=C(c1c(F)cccc1F)N1CCN(c2ncc(Br)cn2)CC1 | -1.54% |
| O=C(COC(=O)c1ccc(NS(=O)(=O)c2cccs2)cc1O)Nc1ccc(F)cc1 | 0.935% |
| Fc1ccc(-c2ccc(CNCc3ccccn3)o2)cc1Cl | 11.4% |
| COC(=O)C(CC(C)C)NS(=O)(=O)c1cc(Br)ccc1Br (stereo not given) | -8.13% |
| Cc1ccccc1NC(=O)CSc1ccc2nnc(-c3ccccn3)n2n1 | -1.54% |
| CC(=O)Nc1ccc(NC(=O)C2CCCN2S(=O)(=O)c2cccc(C(F)(F)F)c2)cc1 (stereo not given) | 0.889% |
| Cc1oc2cc([N+](=O)[O-])c(O)c([N+](=O)[O-])c2c1C(=O)c1ccc(Br)cc1 | -7.47% |
| CCOC(OCC)c1ccc(/C=C\c2nccc(N)n2)cc1 | 38.5% (active) |
| CC1Cc2ccccc2N1C(=O)c1cc2sccc2n1Cc1ccccc1 (stereo not given) | 10.4% |

| SMILES | max response |
| --- | --- |
| NS(=O)(=O)c1ccc(CCNS(=O)(=O)c2cccc3cccnc23)cc1 | -5.53% |
| CCOC(=O)c1c(C)[nH]c(C(=O)NCc2ccccc2OC)c1C | 17% (active) |
| O=C(NC1CCCC1)C(c1ccc(Cl)cc1)N(C(=O)c1csnn1)C1CC1 (stereo not given) | -3.62% |
| Cc1nnc(SCc2cccc(Cl)c2)n(N)c1=O | 8.39% |
| CCOC(=O)c1c(NC(=O)/C=C/c2ccco2)sc(C)c1C | -2.54% |
| COc1ccccc1/C=N/N1CCN(Cc2ccccc2Cl)CC1 | 1.31% |
| O=C1/C(=C/c2cccs2)SC(=S)N1C1CCS(=O)(=O)C1 (stereo not given) | -0.776% |
| C/C(=N\NC(=O)CNc1cccc2ccccc12)c1ccc(Br)s1 | -2.1% |
| O=C(COc1nsnc1N1CCOCC1)Nc1ccccc1Cl | 8.06% |
| CCOC(=O)c1c(NC(=S)NC)sc2c1CCCC2 | 20.2% |
| O=C(NCCS(=O)(=O)N1CCN(c2ccccc2F)CC1)c1ccc(Br)o1 | 8.75% |
| COc1ccc(CNC(=O)C(Cc2ccccc2)n2cccc2)cc1 (stereo not given) | -3.21% |
| Fc1cccc(CSc2nnc3ccc(-c4ccncc4)nn23)c1 | 2.07% |
| N#Cc1c2c(c(N3CCN(CCO)CC3)n3c1nc1ccccc13)CCCC2 | -2.13% |
| Cc1cccn2cc(-c3cccc(S(=O)(=O)N4CCCCC4)c3)nc12 | 15.4% (active) |
| O=C(C1CCCO1)N(c1ccc(F)cc1)C1C=CS(=O)(=O)C1 (stereo not given) | -9.85% |
| Cc1ccc(-n2nc3c(c2NC(=O)c2ccc4c(c2)OCO4)CSC3)c(C)c1 | -1.7% |
| Cc1nn(-c2ccccc2)c(C)c1/C=C/C(=O)OC(C)C(N)=O (stereo not given) | 18.6% (active) |
| CON(C)S(=O)(=O)c1ccc2c(c1)NC(=O)C1CCCN21 (stereo not given) | -1.81% |
| Oc1ccc(CNc2ccccc2O)cc1 | 35.8% (active) |
| O=C(N/N=C/c1cccnc1)c1cc2ccccc2cc1O | 35.6% (active) |
| COc1ccccc1CC(=O)Nc1ccc([N+](=O)[O-])cc1OC | -1.19% |
| CCCc1ccc(OCC(O)CN2CCN(C(=O)OCC)CC2)cc1 (stereo not given) | -3.42% |
| O=C(Nc1cccc(NC(=O)c2cccc(F)c2)c1)c1ccccc1 | 9.34% |
